TRPML1 inh = qHTS for Inhibitors of the Human Mucolipin Transient Receptor Potential 1 (TRPML1); Mucolipin-1 (Homo sapiens), Q9GZU1; TRPML1-inducible cells, Ca2+ dye fluorescence, FDSS; stronger effect = lower value; inhibition of EC80 agonist-evoked calcium signal; activity change, negative = inhibition, % (no concentration beside the values); 390,000 tested, 0.02% active; in the data active = activity change below about -50%; inconclusive = between about -30% and that limit;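 note: stimulus is agonist 54-4 at its EC80 concentration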
Target sequence (Q9GZU1 whole entry, looked up): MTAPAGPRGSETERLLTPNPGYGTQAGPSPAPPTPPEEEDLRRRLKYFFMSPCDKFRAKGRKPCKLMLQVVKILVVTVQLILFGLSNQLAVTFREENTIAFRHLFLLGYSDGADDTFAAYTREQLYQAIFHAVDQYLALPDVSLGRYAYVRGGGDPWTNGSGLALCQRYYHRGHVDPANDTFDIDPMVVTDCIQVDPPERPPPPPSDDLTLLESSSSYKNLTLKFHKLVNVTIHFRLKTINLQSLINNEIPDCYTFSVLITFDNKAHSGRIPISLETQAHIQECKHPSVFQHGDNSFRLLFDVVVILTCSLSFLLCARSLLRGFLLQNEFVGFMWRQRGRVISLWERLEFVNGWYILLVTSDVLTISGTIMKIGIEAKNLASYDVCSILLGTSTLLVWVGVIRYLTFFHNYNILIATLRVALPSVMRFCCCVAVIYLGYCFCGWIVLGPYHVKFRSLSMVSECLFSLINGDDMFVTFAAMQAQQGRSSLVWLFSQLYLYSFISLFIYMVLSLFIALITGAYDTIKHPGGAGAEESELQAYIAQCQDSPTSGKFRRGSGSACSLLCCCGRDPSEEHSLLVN
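Tet-induced TRPML1-DL cells loaded with Ca8 no-wash calcium dye were read kinetically on FDSS. Compound addition was followed by EC80 agonist 54-4 (4 uM final); inhibition was read over 110 s.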
USP1-UAF1 inh = Inhibitors of USP1/UAF1: Primary Screen; Ubiquitin carboxyl-terminal hydrolase 1 (Homo sapiens), O94782; recombinant USP1/UAF1, Ub-Rhodamine cleavage fluorescence; Potency, µM (highest dose often 57.1 µM), usual class: inhibitors; 390,000 tested, 0.23% active; AID 743255, 2014; active = well fitted inhibition curve with a large enough effect; inconclusive = small, poorly fitted or top-dose-only effect; inactive = no such curve, though single readings can be large or run the other way; note: nearly all actives have a fitted effect of over 60% in size
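Step one: compound is pinned into 1nM USP1/UAF1 in HEPES pH 7.8 buffer with TCEP. Step two: 15 min room-temperature incubation. Step three: Ub-Rho (150nM final) starts cleavage, tracked by fluorescence over six one-minute reads.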
TRPML1 ag = qHTS for Agonists of the Human Mucolipin Transient Receptor Potential 1 (TRPML1); Mucolipin-1 (Homo sapiens), Q9GZU1; TRPML1-expressing cells, Ca2+ dye fluorescence, FDSS; activation, % (concentration not given with the values); 410,000 tested, 0.12% active; in the data active = activation above about 50%; inconclusive = mostly about 30% to 49%
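In this qHTS format, compounds were pin-transferred onto Ca8-dye-loaded TRPML1-DL cells induced with Tet overnight, and intracellular Ca2+ fluorescence was recorded kinetically for 110 s after a 10 s baseline. A subsequent 4uM final 54-4 (EC80) addition followed by a second 110 s read served as the antagonist phase.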
TRPV1 agonist = HTS Assay for Compounds that Act as Agonists of the Vanilloid Receptor 1; Transient receptor potential cation channel subfamily V member 1 (Homo sapiens), Q8NER1; TRPV1-expressing cells, Fluo-8 calcium influx, agonist mode; activation, % at 8.33 µM; 320,000 tested, 0.19% active; in the data active = activation above about 80%; inconclusive = between about 30% and that limit
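TRPV1-expressing cells were cultured overnight at 35.5C and loaded with Fluo-8 calcium dye for 40 to 90 min at room temperature. After a 10 s baseline, compound was added and calcium influx was read kinetically for 3 min (ex 480/em 520 nm).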
TRPV1 PAM = HTS Assay for Compounds that Act as Potentiators of the Vanilloid Receptor 1; potentiation, % at 8.33 µM; AID 540277, 2011; TRPV1-expressing cells, Fluo-8 calcium influx, capsaicin EC20 potentiation; Transient receptor potential cation channel subfamily V member 1 (Homo sapiens), Q8NER1; 320,000 tested, 0.02% active; in the data active = potentiation above about 80%; inconclusive = between about 30% and that limit
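Cells expressing TRPV1 were dye-loaded with Fluo-8 and read kinetically: 10 s baseline, 3 min after compound (agonist portion), then 2 min after EC20 capsaicin (allosteric enhancer portion). Calcium-bound dye fluorescence at 480/520 nm.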
Numbers stand for hits; n = inactive; u = inconclusive; x = not tested or not shown; ! = repeats disagree; [ ] = dose if it differs, or a comment. An excerpt weighted towards active compounds, which were near 0.4% of everything screened.

SMILES	TRPML1 inh	USP1-UAF1 inh	TRPML1 ag	TRPV1 agonist	TRPV1 PAM
CCOC(=O)[C@H]1[C@H]2COc3ccc(OC)cc3[C@@H]2N2C(=O)c3cc(C)ccc3NC(=O)[C@@]12C	n	n	n	98.7	n
CC(C)(C)c1ccc(C(=O)N/N=C/c2ccccn2)cc1	n	n	n	83	n
CCOc1ccc(NC2=CC(=O)CCC2)cc1	u	n	n	n	n
Cc1oc(-c2ccc(Cl)cc2)cc1C(=O)O	n	n	n	n	n
Cn1c2ccccc2c2ncn(Cc3ccc(F)cc3)c(=O)c21	n	n	n	80	n
Cc1ccc(O)c(N=Cc2cc(Cc3ccccc3)cc([N+](=O)[O-])c2O)c1	n	25.1µM	n	n	n
Cc1cc(C(F)F)n2nc(C(=O)Nc3sc4c(c3C(N)=O)CCC4)nc2n1	n	n	n	n	n
CSc1ccc(/C=N/NC(=O)c2ccc(C)c(C)c2)cc1	n	n	n	82.1	n
Cc1ccc(S(=O)(=O)c2c(N)n(-c3ccccc3)c3nc4ccccc4nc23)cc1	n	n	n	n	n
CC(=O)c1cccc(NC(=S)NCCc2ccc(Cl)cc2)c1	n	n	n	85	n
CN(C)c1ccc(C=c2c3cc(O)ccc3n3c2cc(-c2ccccc2)[n+]3C)cc1	n	28µM	n	x	x
CN1CCN(C2=CC3=CC(=C(C#N)C#N)CCC3CC2)CC1 (stereo not given)	-71	n[2.29 µM]	140	184	n
C#CCn1c(O)c(N=NC(=O)CNC(=O)/C=C/c2ccccc2)c2ccccc21	n	n	n	n	n
COc1ccc(NC(=O)Nc2cc(F)ccc2C)cc1	n	n	n	n	n
CCCCCCCNC(=O)C1(CC2CC(c3ccc(Cl)cc3)=NO2)CCN(C(=O)C2(C)CC2)CC1 (stereo not given)	n	n	n	n	n
CCOC(=O)/C(C#N)=C\c1ccc(N2CCN(C/C=C/c3ccccc3)CC2)cc1	n	28.2µM	n	n	n
CC(=O)OC1CCC2(C)C(CCC3C2CC(=O)C2(C)C3CC(C(C(C)=O)C(C)=O)C2C(C)=O)C1 (stereo not given)	n	u	n	x	x
CC(=O)Oc1ccc(N2C(=O)C3C(C2=O)C(C(=O)c2ccc(Cl)cc2)N2CCCC32)cc1 (stereo not given)	n	22µM	n	n	n
CC(C)(C)OC(=O)C[C@@H]1C/C=C\C[C@H](CC(=O)NCCO)C(=O)N[C@H](Cc2ccccc2)COC1=O	n	n	n	x	x
CC(C)(C)C(=O)CSc1ncnc2c1cnn2Cc1ccccc1	n	n	n	90.2	n
COc1cc(/C=C2\CC/C(=C\c3ccc(OCCO)c(OC)c3)C2=O)ccc1OCCO	n	u	107	u	n
COC(=O)CSc1ncnc2c1cnn2Cc1ccccc1	n	n	n	n	n
N#C/C(=C\c1ccc(-c2ccc(Cl)c(C(=O)O)c2)o1)c1nc2ccccc2[nH]1	n	32µM	n	n	n
CCC1=C(OC(=O)N(CC)CC)N2C(=O)OC(=NCC3CC3)[C@]2(Cc2ccccc2)[C@H]2C1=CC[C@H]1C(=O)N(C)C(=O)[C@H]12	n	n	n	u	n
CNc1nc(NCc2ccco2)c2ccccc2n1	x	x	70	x	x
SMILES	TRPML1 inh	USP1-UAF1 inh	TRPML1 ag	TRPV1 agonist	TRPV1 PAM
COC1=C(Br)C(=O)c2nc(C)ccc2C1=O	n	25.1µM	n	x	x
Cc1ccccc1NC(=O)c1sc(Cl)nc1C	n	n	n	n	n
COc1cc(/C=C(\C#N)C(=O)c2ccc(O)c(O)c2)cc(I)c1O	n	25µM	n	n	n
CN1CCN(S(=O)(=O)CC2(C)C3CCC2(C)C(=O)C3Br)CC1 (stereo not given)	n	n	n	n	n
Nc1ccccc1N=Cc1ccc(-c2cccc(Cl)c2)o1	n	n	n	117.0	n
CCN1CC=C2C(C#N)=C(N)C(C#N)(C#N)[C@H](c3cccc(OC)c3OC)[C@H]2C1	n	31.6µM	n	n	n
COc1ccc(/C=N/NC(=O)C2C3CCCCC32)cc1OC (stereo not given)	n	n	n	n	n
CC(C)C(NC(=O)c1ccccc1NC(=O)C(C)(C)C)C(=O)N1CCOCC1 (stereo not given)	n	n	n	x	x
CCOc1ccc(NC2=CC(=O)C(=O)c3ccccc32)cc1	n	25µM	n	x	x
COc1cc(N=Nc2c(C)n(C)n(-c3ccccc3)c2=O)ccc1N	n	n	n	n	n
CCOC(=O)[C@H]1[C@H]2COc3ccc(C)cc3[C@@H]2N2C(=O)c3ccccc3NC(=O)[C@@]12C	n	n	n	89.7	n
O=C(Cc1nc2ccccc2[nH]c1=O)c1ccccc1	n	32µM	n	n	n
O=C1NC(c2ccc(F)cc2)Oc2ccccc21 (stereo not given)	x	n	x	n	n
O=C(Nc1ccc2c(c1)OCO2)C1CCN(C(=O)CSc2ncnc3ccccc23)CC1	n	n	n	80.8	n
CC[C@@]1(O)C(=O)OCc2c1cc1n(c2=O)Cc2cc3c(CN(C)C)c(O)ccc3nc2-1	n	25µM	u	x	x
Cc1ccc(/C=N/Nc2nc(N3CCCCC3)nc(N3CCCCC3)n2)o1	n	n	n	85	n
O=C(Nc1ccc(Br)cn1)c1ccc(Cl)s1	n	n	n	99	n
Cc1cccc(NC(=O)c2cc3c(n(-c4ccccc4)c2=O)CCCC3=O)n1	n	n	n	n	n
CCN1/C(=C/C=C/c2sc3ccccc3[n+]2CC)Sc2ccccc21	n	u	n	n	n
CCOCc1nnc(NC(=O)c2cc(OC)c(OC)cc2[N+](=O)[O-])s1	n	n	n	n	n
CCOC(=O)C1(CC2CC2)CCN(Cc2ccc(OC)cc2F)CC1	n	n	n	n	n
COc1ccc(OC)c(NC(=O)CSC2=Nc3ccccc3C3=NC(CCC(=O)NC4CCCCC4)C(=O)N23)c1 (stereo not given)	n	n	n	x	x
c1ccc(Nc2nc(NCc3ccco3)c3ccccc3n2)cc1	n	n	n	n	n
O=c1c2sc3ccccc3c2n(Cc2ccccc2F)c(=O)n1-c1ccccc1Cl	n	n	n	x	x
O=C(N/N=C/c1ccc(Br)s1)c1ccccn1	n	n	n	87	n
SMILES	TRPML1 inh	USP1-UAF1 inh	TRPML1 ag	TRPV1 agonist	TRPV1 PAM
CC(=O)Nc1ccc(NC(=O)C(C)OC(=O)CC2CCCCC2)cc1 (stereo not given)	n	n	n	n	u
CC1CCN(C(=O)CCCOc2ccc(Cl)cc2)CC1	n	n	n	80.4	n
CCCCN1C(=O)C2Cc3c([nH]c4ccccc34)CN2C1=S (stereo not given)	n	25.1µM	n	n	n
COC1=C(N)C(=O)c2nc(C)ccc2C1=O	n	7.08µM	n	x	x
C=C(C)CNC(=S)NNC(=O)c1ccco1	n	n	n	n	n
C#CCNC(=O)C[C@@H]1C[C@@]2(C(=O)OCC)CCCC=C2N(Cc2ccc3c(c2)OCO3)C1=O	x	x	63	x	x
O=C(c1ccccc1)c1ccc(O)cc1O	n	28.2µM	n	n	n

Screening data (PubChem BioAssay)
